From PubChem BioAssay (EPA / NIEHS)
Active and inactive are the calls of the source. How the source made its calls: active means hit-call score of the fitted dose curve at least 0.9, where 1 is the maximum; inactive means score below 0.9.

Tests used:
[1] = read-out: urokinase plasminogen activator (uPA), PLAU (gene 5328); assay: BSK_KF3CT_uPA: BioMAP Diversity Plus: KF3CT Assay for urokinase plasminogen activator (uPA) Biomarker Activity (AID 2283075); conditions: primary human keratinocytes with fibroblasts; actives raise or lower the signal
Outline: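 Skin co-culture (keratinocytes + foreskin fibroblasts), human primary; 24 h post-dose; uPA by ELISA; gain/loss fit vs DMSO baseline.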

CD40, CD40 (gene 958) [2] = assay: BSK_LPS_CD40: BioMAP Diversity Plus: LPS Assay for CD40 Biomarker Activity (AID 2283076); conditions: primary human HUVEC with PBMC; actives raise or lower the signal
Outline: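 CD40 signal, measured by ELISA, is fitted in both directions relative to DMSO vehicle. The system is an LPS-driven human vascular primary co-culture of endothelial cells and PBMC, sampled 24 h after compound addition.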

[3] = read-out: Interleukin-8 (IL8), CXCL8 (gene 3576); assay: BSK_LPS_IL8: BioMAP Diversity Plus: LPS Assay for Interleukin-8 (IL8) Biomarker Activity (AID 2283078); conditions: primary human HUVEC with PBMC; actives raise or lower the signal
Outline: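 Endothelial cells and PBMC from human donors are co-cultured, treated with chemicals and LPS, then assayed for IL-8 by ELISA after 24 h. Parallel SRB staining (0.1% SRB after 10% TCA fixation, 560 nm) flags cytotoxicity.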

[4] = BSK_LPS_SRB: Viability Assessment in the BioMAP Diversity Plus: LPS Assay (AID 2283079); conditions: primary human HUVEC with PBMC;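 further: total protein by sulforhodamine B absorbance as a cytotoxicity measure; measured one day after compound addition; fitted in both directions against DMSO so loss or gain of signal counts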
Outline: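 Overt cytotoxicity was gauged by sulforhodamine B total-protein staining in a primary human vascular endothelial and mononuclear cell co-culture 24 h post-dosing. Activity was fitted in both directions relative to DMSO.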

[5] = read-out: Interleukin-1 alpha (IL1a), IL1A (gene 3552); assay: BSK_LPS_IL1a: BioMAP Diversity Plus: LPS Assay for Interleukin-1 alpha (IL1a) Biomarker Activity (AID 2283080); conditions: primary human HUVEC with PBMC; actives raise or lower the signal
Outline: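 Measured: IL-1 alpha via ELISA at 24 h in LPS-activated human umbilical vein endothelium–PBMC co-culture. Baseline: DMSO, bidirectional fitting.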

[6] = read-out: Monocyte Chemoattractant Protein-1 (MCP1), CCL2 (gene 6347); assay: BSK_LPS_MCP1: BioMAP Diversity Plus: LPS Assay for Monocyte Chemoattractant Protein-1 (MCP1) Biomarker Activity (AID 2283081); conditions: primary human HUVEC with PBMC; actives raise or lower the signal;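 on AC50: secreted MCP-1 protein quantified by ELISA in culture supernatant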
Outline: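 LPS-stimulated HUVEC/PBMC co-culture; chemical, 24 h; MCP-1 by ELISA; bidirectional fit vs DMSO; cytotoxicity via SRB (0.1% stain, 10% TCA fix, 560 nm) in parallel wells.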

[7] = BSK_LPS_PGE2: BioMAP Diversity Plus: LPS Assay for Prostaglandin E2 (PGE2) Biomarker Activity (AID 2283082); conditions: primary human HUVEC with PBMC; actives raise or lower the signal;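 on AC50: secreted prostaglandin E2 measured by ELISA in LPS-stimulated co-culture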
Outline: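 Compounds were added to the LPS co-culture of endothelium and PBMC, and PGE2 was measured by ELISA after 24 h. Responses in either direction were fitted with DMSO as baseline.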

[8] = read-out: Macrophage colony-stimulating factor (MCSF), CSF1 (gene 1435); assay: BSK_LPS_MCSF: BioMAP Diversity Plus: LPS Assay for Macrophage colony-stimulating factor (MCSF) Biomarker Activity (AID 2283083); conditions: primary human HUVEC with PBMC; actives raise or lower the signal
Outline: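 Compound is added to a human vascular primary co-culture of umbilical vein endothelium and blood mononuclear cells. After 24 h, M-CSF is quantified by ELISA. Signal changes are fitted in both directions against DMSO.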

[9] = read-out: Tissue Factor, F3 (gene 2152); assay: BSK_LPS_TissueFactor: BioMAP Diversity Plus: LPS Assay for Tissue Factor Biomarker Activity (AID 2283084); conditions: primary human HUVEC with PBMC; actives raise or lower the signal
Outline: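 In this co-culture system of umbilical vein endothelium with PBMC, stimulated with LPS, cell-surface CD142 is detected by ELISA at 24 h. Endpoint values derive from bidirectional fitting, DMSO serving as baseline.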

[10] = read-out: Tumor necrosis factor (Homo sapiens) (UniProt P01375); assay: BSK_LPS_TNFa: BioMAP Diversity Plus: LPS Assay for Tumour Necrosis Factor alpha (TNFa) Biomarker Activity (AID 2283085); conditions: primary human HUVEC with PBMC; actives raise or lower the signal
Outline: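 Cells (umbilical vein endothelium plus peripheral blood mononuclear cells) were dosed with chemical, incubated 24 h, then TNFa was quantified by ELISA; values derive from bidirectional fitting with DMSO as baseline.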

CD38, CD38 (gene 952) = assay: BSK_SAg_CD38: BioMAP Diversity Plus: SAg Assay for CD38 Biomarker Activity (AID 2283087); conditions: primary human HUVEC with PBMC; actives raise or lower the signal
Outline: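 CD38 quantified by ELISA (fluorescence) in a superantigen-activated endothelial cell–PBMC co-culture at 24 h post-dose. Activity fitted in both directions relative to DMSO; parallel SRB and Alamar Blue cytotoxicity read-outs.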

CD40, CD40 (gene 958) [11] = assay: BSK_SAg_CD40: BioMAP Diversity Plus: SAg Assay for CD40 Biomarker Activity (AID 2283088); conditions: primary human HUVEC with PBMC; actives raise or lower the signal
Outline: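 Fluorescence ELISA read-out of CD40 from umbilical vein endothelium plus peripheral blood mononuclear cells, sampled 24 h after dosing. Values come from bidirectional curve fitting with DMSO as baseline.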

CD69, CD69 (gene 969) = assay: BSK_SAg_CD69: BioMAP Diversity Plus: SAg Assay for CD69 Biomarker Activity (AID 2283089); conditions: primary human HUVEC with PBMC; actives raise or lower the signal;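 on AC50: cell surface CD69 protein quantified by ELISA with fluorescence detection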
Outline: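 Values derive from bidirectional fitting relative to DMSO vehicle. Cells: umbilical vein endothelium plus peripheral blood mononuclear cells, treated 24 h before fluorescent ELISA for CD69.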

[12] = read-out: Monocyte Chemoattractant Protein-1 (MCP1), CCL2 (gene 6347); assay: BSK_SAg_MCP1: BioMAP Diversity Plus: SAg Assay for Monocyte Chemoattractant Protein-1 (MCP1) Biomarker Activity (AID 2283090); conditions: primary human HUVEC with PBMC; actives raise or lower the signal
Outline: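 Values derive from bidirectional fitting of ELISA-measured MCP1 against DMSO controls. Readings were taken 24 h after dosing human vascular endothelial cells co-cultured with peripheral blood mononuclear cells under superantigen stimulation.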

[13] = read-out: E-selectin (Homo sapiens) (UniProt P16581); assay: BSK_SAg_Eselectin: BioMAP Diversity Plus: SAg Assay for Eselectin Biomarker Activity (AID 2283091); conditions: primary human HUVEC with PBMC; actives raise or lower the signal
Outline: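 Primary human endothelial cells and peripheral blood mononuclear cells were co-cultured and exposed to chemical for 24 hours. E-selectin levels were then quantified by ELISA, with bidirectional curve fitting normalised to DMSO controls.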

[14] = read-out: Monokine induced gamma interferon (MIG), CXCL9 (gene 4283); assay: BSK_SAg_MIG: BioMAP Diversity Plus: SAg Assay for Monokine induced gamma interferon (MIG) Biomarker Activity (AID 2283092); conditions: primary human HUVEC with PBMC; actives raise or lower the signal
Outline: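 Values reflect bidirectional fitting of ELISA-measured MIG against DMSO vehicle, taken 24 h after dosing of a co-culture of human umbilical vein endothelial cells and peripheral blood mononuclear cells.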

[15] = read-out: Interleukin-8 (IL8), CXCL8 (gene 3576); assay: BSK_SAg_IL8: BioMAP Diversity Plus: SAg Assay for Interleukin-8 (IL8) Biomarker Activity (AID 2283094); conditions: primary human HUVEC with PBMC; actives raise or lower the signal
Outline: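 Chemicals were dosed onto a human endothelial–PBMC co-culture, and IL-8 was quantified by ELISA after 24 h. Both increases and decreases were fitted relative to DMSO.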

[16] = read-out: E-selectin (Homo sapiens) (UniProt P16581); assay: BSK_LPS_Eselectin: BioMAP Diversity Plus: LPS Assay for Eselectin Biomarker Activity (AID 2283077); conditions: primary human HUVEC with PBMC; actives raise or lower the signal
Outline: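 Signal of E-selectin, detected by ELISA, served as the endpoint; cells were umbilical vein endothelium with PBMC, read 24 h after treatment. DMSO defined baseline, and both increases and decreases were fitted.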

[17] = read-out: Vascular cell adhesion molecule 1 (VCAM1), VCAM1 (gene 7412); assay: BSK_LPS_VCAM1: BioMAP Diversity Plus: LPS Assay for Vascular cell adhesion molecule 1 (VCAM1) Biomarker Activity (AID 2283086); conditions: primary human HUVEC with PBMC; actives raise or lower the signal
Outline: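 Cells are dosed in an LPS-stimulated endothelial/mononuclear co-culture and, after 24 h, VCAM-1 is quantified by ELISA. Activity in either direction is fitted relative to the DMSO negative control.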

[18] = BSK_SAg_PBMCCytotoxicity: PBMC Cytotoxicity Assessment in the BioMAP Diversity Plus: SAg Assay (AID 2283093); conditions: primary human HUVEC with PBMC;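 further: fitted both ways against DMSO so a hit may be loss or gain of signal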;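 on AC50: PBMC superantigen activated with SEB plus TSST-1 one hour after compound addition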
Outline: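 PBMC viability by Alamar Blue reduction, fluorescence read at 546/580 nm after 6 h dye exposure. Cells were dosed 1 h before SEB plus TSST-1 activation (20 ng/mL final each), then held 90 h; endothelial/PBMC human co-culture.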

Measured: AC50

Tumor necrosis factor (Homo sapiens), sequence (P01375 whole entry, looked up): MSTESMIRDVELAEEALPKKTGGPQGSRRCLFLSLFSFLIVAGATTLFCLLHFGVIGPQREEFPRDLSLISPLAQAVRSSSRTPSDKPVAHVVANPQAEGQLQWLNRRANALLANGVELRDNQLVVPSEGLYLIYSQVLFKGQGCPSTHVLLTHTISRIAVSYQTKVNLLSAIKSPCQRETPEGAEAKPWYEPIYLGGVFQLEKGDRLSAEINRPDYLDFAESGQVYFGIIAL
E-selectin (Homo sapiens), sequence (P16581 whole entry, looked up): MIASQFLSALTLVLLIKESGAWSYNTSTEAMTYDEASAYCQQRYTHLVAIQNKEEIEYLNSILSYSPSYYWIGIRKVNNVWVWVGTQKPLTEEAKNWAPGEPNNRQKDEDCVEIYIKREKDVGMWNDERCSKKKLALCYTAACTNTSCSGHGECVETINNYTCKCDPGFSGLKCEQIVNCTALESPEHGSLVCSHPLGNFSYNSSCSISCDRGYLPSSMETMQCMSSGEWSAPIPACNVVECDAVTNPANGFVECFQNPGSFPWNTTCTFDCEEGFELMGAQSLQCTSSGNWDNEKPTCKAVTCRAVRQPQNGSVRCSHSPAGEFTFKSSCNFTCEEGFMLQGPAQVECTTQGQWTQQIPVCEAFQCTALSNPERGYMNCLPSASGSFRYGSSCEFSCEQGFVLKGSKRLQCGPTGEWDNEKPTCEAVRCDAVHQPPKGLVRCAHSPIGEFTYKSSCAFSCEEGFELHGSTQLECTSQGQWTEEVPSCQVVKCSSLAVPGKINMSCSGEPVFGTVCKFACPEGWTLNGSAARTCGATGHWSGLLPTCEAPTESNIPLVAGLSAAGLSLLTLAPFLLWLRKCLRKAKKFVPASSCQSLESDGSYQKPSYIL

Clc1cccc(Cl)c1Cl
not listed: [16] | [17] | [18]
inactive: all other assays above

CC(C)(COCC1CO1)COCC1CO1 (configuration not stated)
active: CD69, CD69 (gene 969) 20 µM | [13] 20 µM
not listed: [4] | [8] | [18]
inactive: all other assays above

Oc1ccc(Cc2ccc(O)cc2)cc1
not listed: [4] | [8] | [17] | [18]
inactive: all other assays above

c1ccc(-c2cccc(-c3ccccc3)c2)cc1
inactive: [1] | [10] | [14]
active: CD40, CD40 (gene 958) [2] 25.4 µM | [16] 29.7 µM | [3] 29.9 µM | [5] 20 µM | [6] 29.5 µM | [7] 0.75 µM | [8] 30.2 µM | [9] 32.7 µM | CD38, CD38 (gene 952) 30.5 µM | CD40, CD40 (gene 958) [11] 29.4 µM | CD69, CD69 (gene 969) 30.9 µM | [12] 32.5 µM | [13] 33.1 µM | [18] 20 µM | [15] 20 µM

O=S(=O)(C(Cl)(Cl)Cl)C(Cl)(Cl)Cl
active: [1] 3.52 µM | CD40, CD40 (gene 958) [2] 1.51 µM | [16] 2.4 µM | [3] 2.88 µM | [5] 1.6 µM | [6] 4.15 µM | [9] 3.21 µM | CD38, CD38 (gene 952) 2.64 µM | CD40, CD40 (gene 958) [11] 2.74 µM | CD69, CD69 (gene 969) 3.57 µM | [12] 4.17 µM | [13] 3.13 µM | [14] 7.79 µM | [15] 1.79 µM
inactive: [7] | [10]

OC(Cc1ccccc1Cl)(Cn1cncn1)C1(Cl)CC1 (configuration not stated)
active: [7] 2.02 µM
not listed: [4] | [8] | [17] | [18]
inactive: all other assays above

Cc1cc(Cl)ccc1OC(C)C(=O)O (configuration not stated)
not listed: [4] | [8] | [17]
inactive: all other assays above
